This is a sample that favours compounds with a hit; in the whole collection about 3% have one here.
PAFAH1B2 inh: inhibitors of human PAFAH1B2; inhibition, % at 3.39 µM; AID 492953; P68402; actives 1.2% (n = 340,000); recombinant PAFAH1B2, FP-rhodamine activity probe, fluorescence polarization;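 active = inhibition above the mean of all tested compounds plus 3 SD, cut at about 24% in these data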
Target sequence (P68402 whole entry, looked up): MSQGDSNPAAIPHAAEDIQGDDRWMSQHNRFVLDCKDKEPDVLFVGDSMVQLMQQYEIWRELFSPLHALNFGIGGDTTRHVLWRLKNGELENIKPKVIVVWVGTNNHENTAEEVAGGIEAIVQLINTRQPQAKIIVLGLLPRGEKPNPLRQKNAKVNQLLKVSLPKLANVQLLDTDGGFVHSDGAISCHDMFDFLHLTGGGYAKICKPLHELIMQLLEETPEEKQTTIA
PP5 primary: PP5 (human) phosphatase inhibition. purified PP5c, OMFP substrate fluorescence. actives 0.18% (n = 320,000). AID 1987. inhibition, % at 6.7 µM. P53041;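 active = inhibition above the campaign's mean inhibition across all tested compounds plus 3 SD, cut at about 9.5% in these data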
PAFAH2 FP inh: inhibitors of human PAFAH2 | inhibition, % at 3.39 µM | recombinant PAFAH2, FP-rhodamine activity probe, fluorescence polarization | Q99487 | actives 0.99% (n = 340,000);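 active = inhibition above the mean over all tested compounds plus 3 SD, cut at about 30% in these data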;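 also: inhibitors block probe labeling of enzyme so polarization drops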
pPAFAH FP inh: pPAFAH (human) enzyme inhibition. Q13093. recombinant pPAFAH, FP-rhodamine probe fluorescence polarization. inhibition, % at 3.39 µM. actives 1.5% (n = 330,000). AID 463082;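 active = inhibition above the mean inhibition across the screen plus 3 SD, cut at about 25% in these data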;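 also: inhibitors block binding of the rhodamine activity-based probe so polarization drops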
Target sequence (Q13093 whole entry, looked up): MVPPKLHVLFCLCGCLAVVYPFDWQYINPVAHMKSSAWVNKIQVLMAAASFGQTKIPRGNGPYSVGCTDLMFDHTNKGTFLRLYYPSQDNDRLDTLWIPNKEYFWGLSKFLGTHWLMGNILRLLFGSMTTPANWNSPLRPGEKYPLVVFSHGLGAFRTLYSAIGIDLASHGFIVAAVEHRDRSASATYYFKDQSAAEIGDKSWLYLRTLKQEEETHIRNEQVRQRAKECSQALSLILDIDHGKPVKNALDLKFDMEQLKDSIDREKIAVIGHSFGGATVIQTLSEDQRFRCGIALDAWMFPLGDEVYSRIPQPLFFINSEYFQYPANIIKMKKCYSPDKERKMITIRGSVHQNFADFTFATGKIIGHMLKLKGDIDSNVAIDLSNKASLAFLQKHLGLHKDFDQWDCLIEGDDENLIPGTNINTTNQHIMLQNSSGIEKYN
CTSL1 counter: blocks F. hepatica cathepsin L1 in PFM18AAP counter-screen; inhibition, % at 5.96 µM; recombinant F. hepatica cathepsin L1, Z-Leu-Arg-MCA fluorescence; AID 1906; actives 0.49% (n = 300,000);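 active = inhibition above the mean of all tested compounds plus 3 SD, set per screening campaign, cut at about 17% in these data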
PAFAH1B3 FP inh: blocks human PAF acetylhydrolase 1B catalytic subunit 3 | Q15102 | recombinant PAFAH1B3, FP-rhodamine probe, fluorescence polarization | inhibition, % at 3.39 µM | actives 0.28% (n = 340,000) | AID 492972;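 active = inhibition above the screen-wide average of all tested compounds plus 3 SD, cut at about 25% in these data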
PAFAH2 FP conf: PAFAH2 (human) inhibition, confirmed; shares compounds with PAFAH2 FP inh; recombinant PAFAH2, FP-rhodamine activity probe, fluorescence polarization; inhibition, % at 3.39 µM; actives 65% (n = 2,300); AID 493030;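 active = mean inhibition over three repeats above a set limit taken from the earlier primary screen, cut at about 30% in these data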;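 also: inhibitor blocks binding of rhodamine activity probe so polarization falls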
Each line names hits and unclear results; the compound was inactive in the other large screens (follow-up assays come after a bar, where shown).

CC(NC(=O)COC(=O)c1ccc(CO)cc1)C1CC2CCC1C2 (configuration not stated)	PAFAH2 FP inh 68 (no result: CTSL1 counter) | PAFAH2 FP conf 64
Cc1ccc(C(=O)O/N=C2\CCS(=O)(=O)c3sccc32)cc1	PAFAH2 FP inh 88 | PAFAH2 FP conf 83
CCOC(=O)C1(C(=O)OCC)NC(=O)CC1CC(C)C (configuration not stated)	none (no result: PP5 primary, pPAFAH FP inh, CTSL1 counter)
Cc1cc(=O)oc2c1ccc1oc(/C(=N/O)c3ccccc3)c(C)c12	PAFAH2 FP inh 37 | PAFAH2 FP conf inactive
COc1ccccc1/C=N/OC(=O)c1ccc(C)cc1	PAFAH2 FP inh 87 | PAFAH2 FP conf 75
O=C(COC(=O)C1C2CC3OC(=O)C1C3C2)Nc1cccc(Cl)c1 (configuration not stated)	PAFAH2 FP inh 77 | PAFAH2 FP conf 84
COc1ccc(C(=O)OCC(=O)Nc2c(C)cccc2C)cc1	PAFAH2 FP inh 67 | PAFAH2 FP conf 60
COc1ccc(C(=O)N/N=C/c2cc3ccccc3[nH]c2=S)cc1	PAFAH2 FP inh 43.3 | PAFAH2 FP conf inactive
O=c1cc(CN2CCOCC2)c2ccc(O)c(O)c2o1	none
Cc1nn(C)cc1S(=O)(=O)Nc1cccc(Cl)c1	none
c1ccc(Nc2ccnc(Nc3ccccc3)n2)cc1	none
Cc1cccc(C)c1NC(=O)COC(=O)c1cc[n+]([O-])cc1	none
COc1cc(CC(=O)N2CCN(C(=O)C3CCCO3)CC2)cc(OC)c1OC (configuration not stated)	none (no result: PP5 primary, CTSL1 counter)
CCCNC(=O)COC(=O)c1ccc(N2CCCC2)c([N+](=O)[O-])c1	PAFAH2 FP inh 65 | PAFAH2 FP conf 51
CC(C)c1ccc(/C=C2\SC(=O)N(CC(=O)NC3C=CS(=O)(=O)C3)C2=O)cc1 (configuration not stated)	none
O=C(COC(=O)c1ccc(CSc2ccc(Cl)cc2)cc1)Nc1ccccc1	PAFAH2 FP inh 34 | PAFAH2 FP conf inactive
O=C(COC(=O)/C=C/c1ccccc1Cl)NC1CCCCCC1	PAFAH2 FP inh 72 | PAFAH2 FP conf 75
Oc1ccccc1/C=N/NC(=S)NC1CC2CCC1C2 (configuration not stated)	PAFAH2 FP inh 60 | PAFAH2 FP conf inactive
COc1cccc(/C=C/C(=O)OCC(=O)Nc2cccc(S(=O)(=O)NC3=NCCCCC3)c2)c1	PAFAH2 FP inh 50 (no result: PP5 primary, CTSL1 counter) | PAFAH2 FP conf 42
CCC1(c2ccccc2)NC(=O)N(CC(=O)NCc2ccc(C)cc2)C1=O (configuration not stated)	none
Oc1ccc2c(c1)OCC1(O)Cc3cc(O)c(O)cc3C21 (configuration not stated)	PAFAH2 FP inh 34 (no result: PP5 primary, pPAFAH FP inh, CTSL1 counter) | PAFAH2 FP conf inactive
Cc1cccn2c(=O)c3cc(S(=O)(=O)c4ccccc4)c(=N)n(Cc4cccnc4)c3nc12	PAFAH2 FP inh 38 | PAFAH2 FP conf 33
Cc1nnc(SCC(=O)Nc2cccc(Br)c2)s1	none (no result: CTSL1 counter)
CCN1CCN(Cc2c(O)ccc3c2O/C(=C\C=C\c2ccccc2)C3=O)CC1	PAFAH2 FP inh 36 | PAFAH2 FP conf 32
COc1cccc(NC(=O)COC(=O)c2ccc(F)cc2F)c1	PAFAH2 FP inh 73 | PAFAH2 FP conf 61
CC(=O)C[C@H](O)CC(=O)[C@H]1OC(=O)CCCCCCCc2ccccc21	none (no result: CTSL1 counter)
COc1ccc(C(=O)OCC2CC(c3ccccc3)=NO2)cc1OC (configuration not stated)	PAFAH2 FP inh 68 | PAFAH2 FP conf 60
O=C(Nc1ccc([N+](=O)[O-])cc1Cl)c1cc(Cl)ccc1O	none
COc1ccc(CCNC(=O)COC(=O)c2ccc(C)s2)cc1	PAFAH2 FP inh 56 (no result: CTSL1 counter) | PAFAH2 FP conf 47
COc1cc(C(=O)OCC(=O)NC2CCCCC2)cc2c1OCCO2	PAFAH2 FP inh 74 (no result: CTSL1 counter) | PAFAH2 FP conf 66
Cc1cc(C)c2c(c1)C1C=CCC1C(c1ccc(S(=O)(=O)N3CCOCC3)cc1)N2 (configuration not stated)	none
CC(=O)N(c1ccc2oc(=O)sc2c1)S(=O)(=O)c1ccccc1	none
Cc1cccc(NC(=O)COC(=O)c2ccc3c(c2)OCO3)c1C	PAFAH2 FP inh 40 | PAFAH2 FP conf 42
O=C(Oc1ccc(Cl)cc1)N1CCOCC1	none
CN(C)CCC1(C2=CCCC2)CC/C(=C/c2ccc(Cl)cc2)C1=O (configuration not stated)	none (no result: PP5 primary, pPAFAH FP inh, CTSL1 counter)
CCN(CC)c1ccc(C(=O)NNC(=O)CNC(=O)c2ccco2)cc1	none (no result: PP5 primary, pPAFAH FP inh, CTSL1 counter)
CCSC1=N/C(=C\c2ccc(C(=O)O)cc2)C(=O)S1	PAFAH2 FP inh 31 | PAFAH2 FP conf inactive
Cc1cccnc1NC(=O)CNC(=O)COc1ccccc1	none
CCN(CC)c1ccc(/C=N/NC(=O)Nc2ccccc2)cc1	none
O=C(COC(=O)c1ccc2c(c1)OCO2)Nc1ccccc1OC(F)F	PAFAH2 FP inh 47 (no result: PP5 primary, CTSL1 counter) | PAFAH2 FP conf 46
COc1ccccc1C/C(N)=N/OC(=O)c1ccco1	PAFAH2 FP inh 58 | PAFAH2 FP conf 62
COC(=O)c1ccc(CN(c2ccc(C(=O)O)c(O)c2)S(=O)(=O)c2ccc(Cl)c([N+](=O)[O-])c2)cc1	none
CC(NC(=O)c1ccc(N(C)C)cc1)C1CC2CCC1C2 (configuration not stated)	PAFAH2 FP inh 46 (no result: PP5 primary, pPAFAH FP inh, CTSL1 counter) | PAFAH2 FP conf 33
CCC1(CC)C(C#N)C(=O)NC(=O)C1C#N (configuration not stated)	none (no result: PP5 primary, pPAFAH FP inh, CTSL1 counter)
O=C(COC(=O)CNC(=O)c1ccccc1F)Nc1ccc2[nH]c(=O)[nH]c2c1	none
O=C(Nc1ccc([N+](=O)[O-])cc1)Nc1nc(-c2ccc(Cl)s2)cs1	none
COc1cccc(N2[C@@H](CC(C)=O)c3cc(C(F)(F)F)ccc3S2(=O)=O)c1	none
COc1ccc(C(=O)NCc2ccncc2)cc1S(=O)(=O)NCc1ccc(Cl)cc1	none (no result: CTSL1 counter)
COc1cccc(C2C(C(=O)c3cc4ccccc4o3)=C(O)C(=O)N2c2cc(C)on2)c1OC (configuration not stated)	PAFAH2 FP inh 36 | PAFAH2 FP conf inactive
O=c1oc(-c2ccccc2F)nc2c1cnn2-c1ccccc1	PAFAH2 FP inh 74 | PAFAH2 FP conf 45
Cc1c(C(=O)N/N=C/c2ccncc2)nnn1-c1nonc1N	none (no result: PP5 primary, pPAFAH FP inh, CTSL1 counter)
Cc1cc(Br)ccc1N=C1NC(=O)CS1	none
CCN(c1ccccc1)S(=O)(=O)c1cc(NC(=O)COC(=O)C2CC2)ccc1Cl	PAFAH2 FP inh 69 | PAFAH2 FP conf 59
COc1cc(OC)c2ccc(=O)oc2c1C(CC(=O)N1CCCC1)c1ccc2c(c1)OCO2 (configuration not stated)	none
O=C(CCS(=O)(=O)c1ccc(F)cc1)N1CCN(c2ccccc2)CC1	PAFAH2 FP inh 32 | PAFAH2 FP conf inactive
CCOC(=O)c1sc(N(Cc2ccccc2)C(=O)CSc2ncn[nH]2)nc1C	none
O=C1NC(Cc2ccccc2)c2nc3cc(Cl)ccc3c(=O)n2-c2ccccc21 (configuration not stated)	none (no result: PAFAH1B2 inh, PP5 primary, PAFAH2 FP inh, CTSL1 counter, PAFAH1B3 FP inh)
CCN(c1cccc(C)c1)C1C(=O)c2ccccc2N1C(C)=O (configuration not stated)	PAFAH2 FP inh 37.5 | PAFAH2 FP conf inactive
O=c1oc(-c2cccc(Cl)c2)nc2c1cnn2-c1ccccc1	PAFAH2 FP inh 70 | PAFAH2 FP conf 52
O=C(c1ccccc1)c1c[nH]c(C(=O)NNc2ccccc2)c1	none
CC(C)(C)c1ccc(NC(=O)COC(=O)c2ccc(CN3CCCC3=O)cc2)cc1	PAFAH2 FP inh 61 (no result: CTSL1 counter) | PAFAH2 FP conf 51
O=c1c2ccccc2sc2nc(CCl)nn12	none (no result: PP5 primary, pPAFAH FP inh, CTSL1 counter)
CC(C)(C)OC(=O)C[C@H]1C/C=C\C[C@H](CC(=O)N[C@H](CO)Cc2ccccc2)C(=O)N[C@@H](Cc2ccccc2)COC1=O	none (no result: PP5 primary, CTSL1 counter)
